Results filed as inconclusive are left out. The source holds several records for some structures; these can differ, active in one and inactive in another. Activity calls are given as the source filed them. How the source made its calls, unless noted: active means hit-call score of the fitted dose curve at least 0.9, where 1 is the maximum; inconclusive means response in the unintended direction; inactive means score below 0.9.

Assay [1] deals with Bile acid receptor (Homo sapiens) (UniProt Q96RI1). As to the kind of experiment: OT_FXR_FXRSRC1_1440: Odyssey Thera (OT) 24-hour HEK293T Protein-Complementation Assay for Farnesoid X receptor/SRC-1 Co-activator (AID 2283384). The procedure, abridged:
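Cell-based binding reporter: interaction of FXR with SRC-1 brings reporter fragments together, giving a fluorescence signal read 24 h after dosing of HEK293T cells.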

For assay [2], the target named is Retinoic acid receptor RXR-alpha (Homo sapiens) (UniProt P19793). In words: OT_NURR1_NURR1RXRa_0480: Odyssey Thera (OT) 8-hour HEK293T Protein Complementation Assay for Nurr1/retinoid X receptor (RXR) (AID 2283385). An outline of the steps: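 Compounds are applied to HEK293T cells carrying Nurr1 and RXRα linked to reporter fragments. After 8 h, fluorescence intensity reports heterodimer formation, with DMSO as baseline.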
Chain of Retinoic acid receptor RXR-alpha (Homo sapiens) (P19793 whole entry, looked up, the tested form may be a part): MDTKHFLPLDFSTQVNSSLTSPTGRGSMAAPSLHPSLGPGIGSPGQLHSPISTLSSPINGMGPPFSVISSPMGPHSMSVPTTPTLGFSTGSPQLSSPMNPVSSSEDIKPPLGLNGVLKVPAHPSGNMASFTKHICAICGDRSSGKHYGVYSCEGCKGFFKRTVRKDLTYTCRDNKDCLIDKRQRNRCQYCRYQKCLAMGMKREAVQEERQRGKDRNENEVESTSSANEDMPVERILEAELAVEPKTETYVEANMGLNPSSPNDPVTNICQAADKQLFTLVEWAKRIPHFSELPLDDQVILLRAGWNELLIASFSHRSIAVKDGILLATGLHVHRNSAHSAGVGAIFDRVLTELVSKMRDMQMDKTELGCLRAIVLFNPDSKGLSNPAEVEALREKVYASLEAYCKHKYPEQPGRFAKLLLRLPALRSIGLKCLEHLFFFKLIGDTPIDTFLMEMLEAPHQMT

Assay [3] has as its target Peroxisome proliferator-activated receptor gamma (Homo sapiens) (UniProt P37231). As to the kind of experiment: OT_PPARg_PPARgSRC1_0480: Odyssey Thera (OT) 8-hour Protein-Complementation Assay for Peroxisome Proliferator-activated Receptor Gamma / SRC-1 Co-activator (AID 2283387).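 Further: nuclear to cytoplasmic split Venus YFP fluorescence ratio reporting PPARg SRC-1 interaction.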 An outline of the steps: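 Read-out: 488 nm N/C fluorescence ratio from complemented Venus YFP fragments, ≥350 cells per image, gain-of-signal fitted against DMSO baseline. Fusions of PPARg/SRC-1 with IFP1/IFP2 expressed transiently in HEK293T; compounds applied 8 h.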

Assay [4] has the same target. In words: OT_PPARg_PPARgSRC1_1440: Odyssey Thera (OT) 24-hour Protein-Complementation Assay for Peroxisome Proliferator-activated Receptor Gamma/ SRC-1 Co-activator (AID 2283388).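 Further: nuclear to cytoplasmic ratio of reconstituted Venus YFP fluorescence in fixed imaged cells.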 The procedure, abridged:
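Readout: nuclear-to-cytoplasmic 488 nm fluorescence ratio, ≥350 cells per image, 8 images per well, after 24 h compound exposure of HEK293T expressing PPARg/SRC-1 split-YFP fusions. Activity fitted in positive direction against DMSO.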

Read-out in assay [5]: Tumor necrosis factor receptor superfamily member 6 (Homo sapiens) (UniProt P25445)
As to the kind of experiment: LTEA_HepaRG_FAS: Life Technologies and Expression Analysis (LTEA) Assay for Fas cell surface death receptor (FAS) using HepaRG (AID 2283447; active means hit-call score of the fitted dose curve at least 0.9, where 1 is the maximum; inactive means score below 0.9). To be noted: mRNA level, 48 h; actives raise or lower the signal. The procedure, abridged: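 Differentiated human HepaRG cells, pre-cultured 48 h, were exposed in duplicate for 48 h to 8-point half-log concentrations (top 100 uM, 0.5% DMSO) in serum-free induction medium; FAS mRNA measured by qRT-PCR, normalized to ACTB/GAPDH/POLR2A, bidirectional fit versus DMSO.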

Read-out in assay [6]: Fatty acid synthase (Homo sapiens) (UniProt P49327)
In words: LTEA_HepaRG_FASN: Life Technologies and Expression Analysis (LTEA) Assay for Fatty Acid Synthase (FASN) using HepaRG (AID 2283448; active means hit-call score of the fitted dose curve at least 0.9, where 1 is the maximum; inactive means score below 0.9). As to conditions: mRNA level, 48 h; actives raise or lower the signal. An outline of the steps:
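Transcript-level assay: HepaRG liver cells are treated for 48 h across an eight-point range topping at 100 uM, and FASN mRNA, normalized to three housekeeping genes, is compared with DMSO controls in both directions.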

Read-out in assay [7]: Cyclin D2 (CCND2), CCND2 (gene 894)
In words: LTEA_HepaRG_CCND2: Life Technologies and Expression Analysis (LTEA) Assay for Cyclin D2 (CCND2) using HepaRG (AID 2283449; active means hit-call score of the fitted dose curve at least 0.9, where 1 is the maximum; inactive means score below 0.9;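 further: CCND2 transcript measured by TaqMan qRT-PCR and normalised to three housekeeping genes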). As to conditions: mRNA level, 48 h; actives raise or lower the signal. An outline of the steps:
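Differentiated human HepaRG cells were exposed for 48 h in serum-free induction medium to eight half-log concentrations topping at 100 uM (0.5% DMSO vehicle). CCND2 mRNA was quantified by TaqMan qRT-PCR, normalised to ACTB, GAPDH and POLR2A, and fitted bidirectionally against DMSO.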

Read-out in assay [8]: catalase (CAT), CAT (gene 847)
As to the kind of experiment: LTEA_HepaRG_CAT: Life Technologies and Expression Analysis (LTEA) Assay for catalase (CAT) using HepaRG (AID 2283452; active means hit-call score of the fitted dose curve at least 0.9, where 1 is the maximum; inactive means score below 0.9). To be noted: mRNA level, 48 h; actives raise or lower the signal. The procedure, abridged:
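Differentiated HepaRG cells in serum-free induction medium were dosed 48 h in duplicate, eight half-log concentrations from 100 uM in 0.5% DMSO. Transcript measured by TaqMan qRT-PCR, normalised to ACTB/GAPDH/POLR2A, fitted bidirectionally against DMSO.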

Read-out in assay [9]: flavin-containing dimethylaniline monooxygenases 3 (FMO3), FMO3 (gene 2328)
In words: LTEA_HepaRG_FMO3: Life Technologies and Expression Analysis (LTEA) Assay for flavin-containing dimethylaniline monooxygenases 3 (FMO3) using HepaRG (AID 2283453; active means hit-call score of the fitted dose curve at least 0.9, where 1 is the maximum; inactive means score below 0.9;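 on AC50: FMO3 transcript by TaqMan qRT-PCR normalized to ACTB GAPDH and POLR2A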). To be noted: mRNA level, 48 h; actives raise or lower the signal. The procedure, abridged: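 HepaRG, 48 h exposure, 8-pt half-log series from 100 uM, 0.5% DMSO vehicle, duplicates; FMO3 transcript by Fluidigm TaqMan qRT-PCR, housekeeping-normalized; gain/loss fit vs DMSO.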

Read-out in assay [10]: Cytochrome P450 (CYP1A1), CYP1A1 (gene 1543)
In words: LTEA_HepaRG_CYP1A1: Life Technologies and Expression Analysis (LTEA) Assay for Cytochrome P450 (CYP1A1) using HepaRG (AID 2283454; active means hit-call score of the fitted dose curve at least 0.9, where 1 is the maximum; inactive means score below 0.9). As to conditions: mRNA level, 48 h; actives raise or lower the signal. The procedure, abridged: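 qRT-PCR read-out: CYP1A1 transcript normalized to three housekeeping genes, fitted bidirectionally against 0.5% DMSO vehicle baseline. Human HepaRG cells, 48 h chemical exposure, 8-point half-log series topping at 100 uM.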

Read-out in assay [11]: CFLAR gene, CFLAR (gene 8837)
In words: LTEA_HepaRG_CFLAR: Life Technologies and Expression Analysis (LTEA) Assay for CFLAR gene using HepaRG (AID 2283455; active means hit-call score of the fitted dose curve at least 0.9, where 1 is the maximum; inactive means score below 0.9). As to conditions: mRNA level, 48 h; actives raise or lower the signal. An outline of the steps: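 HepaRG cells were plated for 48 h, switched to serum-free induction medium, then exposed in duplicate for 48 h to 8 concentrations (top 100 uM, half-log steps, 0.5% DMSO). CFLAR mRNA was measured by qRT-PCR, normalized to ACTB, GAPDH and POLR2A.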

Assay [12] has as its target Retinoic acid receptor RXR-alpha (Homo sapiens) (UniProt P19793). In words: OT_NURR1_NURR1RXRa_1440: Odyssey Thera (OT) 24-hour HEK293T Protein Complementation Assay for Nurr1/retinoid X receptor (RXR) (AID 2283386). The procedure, abridged: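 Measured as fluorescence from a reconstituted split reporter, this 24 h HEK293T complementation assay scores compound-induced gain of Nurr1/RXRα association relative to DMSO.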

Read-out in assay [13]: Cyclin Dependent Kinase Inhibitor 1A (CDKN1A), CDKN1A (gene 1026)
In words: LTEA_HepaRG_CDKN1A: Life Technologies and Expression Analysis (LTEA) Assay for Cyclin Dependent Kinase Inhibitor 1A (CDKN1A) using HepaRG (AID 2283450; active means hit-call score of the fitted dose curve at least 0.9, where 1 is the maximum; inactive means score below 0.9). To be noted: mRNA level, 48 h; actives raise or lower the signal. An outline of the steps:
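HepaRG, 48 h dosing, 8-pt half-log series from 100 uM top, 0.5% DMSO vehicle, duplicates. Readout: TaqMan qRT-PCR of CDKN1A transcript, housekeeping-normalized (ACTB, GAPDH, POLR2A). Up/down curve fit relative to DMSO.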

Assay [14] in a line: CEETOX_H295R_11DCORT: CeeTox H295R High-throughput Steroidogenesis Assay for 11-Deoxycortisol (11DCORT) (AID 2283432; active means hit-call score of the fitted dose curve at least 0.9, where 1 is the maximum; inactive means score below 0.9;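 on AC50: human adrenal H295R cells prestimulated with 10 µM forskolin for 48 h; 11-deoxycortisol secreted into the medium measured by LC-MS/MS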). To be noted: actives raise or lower the signal. An outline of the steps:
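H295R cells; 10 uM forskolin prestim 48 h; compound in 0.1% DMSO 48 h; media extracted with MTBE; 11-deoxycortisol by LC-MS/MS, 7-point standard curve; gain/loss vs DMSO baseline; viability by MTT in same wells.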

Assay [15] in a line: CEETOX_H295R_CORTIC: CeeTox H295R High-throughput Steroidogenesis Assay for Corticosterone (CORTIC) (AID 2283437; active means hit-call score of the fitted dose curve at least 0.9, where 1 is the maximum; inactive means score below 0.9;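 further: corticosterone secreted into medium quantified by mass spectrometry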;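 on AC50: human H295R adrenal cells prestimulated with forskolin before chemical exposure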). As to conditions: actives raise or lower the signal. An outline of the steps: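 H295R cells were prestimulated 48 h with 10 uM forskolin, then exposed 48 h to test chemical in 0.1% DMSO. Medium corticosterone was MTBE-extracted and quantified by HPLC-MS/MS; bidirectional fit versus DMSO baseline.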

Assay [16] is described as follows: CEETOX_H295R_CORTISOL: CeeTox H295R High-throughput Steroidogenesis Assay for Cortisol (AID 2283438; active means hit-call score of the fitted dose curve at least 0.9, where 1 is the maximum; inactive means score below 0.9;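 further: cortisol secreted into medium quantified by LC-MS/MS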). To be noted: actives raise or lower the signal. An outline of the steps: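 Human adrenocortical H295R cells (passage ≤10) received test chemicals for 48 h after forskolin priming. Secreted cortisol was measured by LC-MS/MS.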
A short description of assay [17]: CEETOX_H295R_DOC: CeeTox H295R High-throughput Steroidogenesis Assay for DOC (AID 2283439; active means hit-call score of the fitted dose curve at least 0.9, where 1 is the maximum; inactive means score below 0.9). To be noted: actives raise or lower the signal. The procedure, abridged:
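Secreted DOC was quantified from H295R media by HPLC-MS/MS after 48 h chemical exposure following 48 h forskolin (10 uM) prestimulation. Values were fitted in both directions relative to DMSO, the negative control and baseline.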

Assay [18] is described as follows: CEETOX_H295R_PROG: CeeTox H295R High-throughput Steroidogenesis Assay for Progesterone (PROG) (AID 2283442; active means hit-call score of the fitted dose curve at least 0.9, where 1 is the maximum; inactive means score below 0.9;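 on AC50: human H295R adrenal cells primed with 10 µM forskolin before dosing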). To be noted: actives raise or lower the signal. The procedure, abridged: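 Progesterone read-out: HPLC-MS/MS on MTBE extracts of conditioned medium after 48 h chemical exposure of forskolin-primed (10 uM, 48 h) H295R cells. Gain or loss of signal was fitted relative to DMSO baseline.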

Read-out in assay [19]: Cyclin D1 (CCND1), CCND1 (gene 595)
As to the kind of experiment: LTEA_HepaRG_CCND1: Life Technologies and Expression Analysis (LTEA) Assay for Cyclin D1 (CCND1) using HepaRG (AID 2283451; active means hit-call score of the fitted dose curve at least 0.9, where 1 is the maximum; inactive means score below 0.9). As to conditions: mRNA level, 48 h; actives raise or lower the signal. An outline of the steps:
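qRT-PCR (Fluidigm 96.96 array) read-out of transcript level, housekeeping-normalized (ACTB/GAPDH/POLR2A). HepaRG cells, 48 h chemical exposure, 8-point half-log series from 100 uM, 0.5% DMSO vehicle; gain or loss relative to DMSO baseline.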

Chain of Bile acid receptor (Homo sapiens) (Q96RI1 whole entry, looked up, the tested form may be a part): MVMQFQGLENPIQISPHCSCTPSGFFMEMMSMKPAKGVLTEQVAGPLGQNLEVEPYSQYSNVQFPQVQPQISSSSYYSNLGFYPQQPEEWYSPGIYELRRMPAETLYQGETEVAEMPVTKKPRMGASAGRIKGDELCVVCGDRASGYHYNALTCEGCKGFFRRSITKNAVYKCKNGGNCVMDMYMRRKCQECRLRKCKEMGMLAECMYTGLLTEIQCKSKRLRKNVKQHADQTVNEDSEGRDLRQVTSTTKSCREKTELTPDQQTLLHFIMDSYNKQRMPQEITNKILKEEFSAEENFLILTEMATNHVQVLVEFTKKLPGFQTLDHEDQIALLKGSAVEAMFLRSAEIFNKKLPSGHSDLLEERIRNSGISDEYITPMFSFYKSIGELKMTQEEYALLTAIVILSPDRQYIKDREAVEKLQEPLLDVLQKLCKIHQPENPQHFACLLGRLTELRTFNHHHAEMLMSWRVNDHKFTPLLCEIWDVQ
Chain of Fatty acid synthase (Homo sapiens) (P49327 whole entry, looked up): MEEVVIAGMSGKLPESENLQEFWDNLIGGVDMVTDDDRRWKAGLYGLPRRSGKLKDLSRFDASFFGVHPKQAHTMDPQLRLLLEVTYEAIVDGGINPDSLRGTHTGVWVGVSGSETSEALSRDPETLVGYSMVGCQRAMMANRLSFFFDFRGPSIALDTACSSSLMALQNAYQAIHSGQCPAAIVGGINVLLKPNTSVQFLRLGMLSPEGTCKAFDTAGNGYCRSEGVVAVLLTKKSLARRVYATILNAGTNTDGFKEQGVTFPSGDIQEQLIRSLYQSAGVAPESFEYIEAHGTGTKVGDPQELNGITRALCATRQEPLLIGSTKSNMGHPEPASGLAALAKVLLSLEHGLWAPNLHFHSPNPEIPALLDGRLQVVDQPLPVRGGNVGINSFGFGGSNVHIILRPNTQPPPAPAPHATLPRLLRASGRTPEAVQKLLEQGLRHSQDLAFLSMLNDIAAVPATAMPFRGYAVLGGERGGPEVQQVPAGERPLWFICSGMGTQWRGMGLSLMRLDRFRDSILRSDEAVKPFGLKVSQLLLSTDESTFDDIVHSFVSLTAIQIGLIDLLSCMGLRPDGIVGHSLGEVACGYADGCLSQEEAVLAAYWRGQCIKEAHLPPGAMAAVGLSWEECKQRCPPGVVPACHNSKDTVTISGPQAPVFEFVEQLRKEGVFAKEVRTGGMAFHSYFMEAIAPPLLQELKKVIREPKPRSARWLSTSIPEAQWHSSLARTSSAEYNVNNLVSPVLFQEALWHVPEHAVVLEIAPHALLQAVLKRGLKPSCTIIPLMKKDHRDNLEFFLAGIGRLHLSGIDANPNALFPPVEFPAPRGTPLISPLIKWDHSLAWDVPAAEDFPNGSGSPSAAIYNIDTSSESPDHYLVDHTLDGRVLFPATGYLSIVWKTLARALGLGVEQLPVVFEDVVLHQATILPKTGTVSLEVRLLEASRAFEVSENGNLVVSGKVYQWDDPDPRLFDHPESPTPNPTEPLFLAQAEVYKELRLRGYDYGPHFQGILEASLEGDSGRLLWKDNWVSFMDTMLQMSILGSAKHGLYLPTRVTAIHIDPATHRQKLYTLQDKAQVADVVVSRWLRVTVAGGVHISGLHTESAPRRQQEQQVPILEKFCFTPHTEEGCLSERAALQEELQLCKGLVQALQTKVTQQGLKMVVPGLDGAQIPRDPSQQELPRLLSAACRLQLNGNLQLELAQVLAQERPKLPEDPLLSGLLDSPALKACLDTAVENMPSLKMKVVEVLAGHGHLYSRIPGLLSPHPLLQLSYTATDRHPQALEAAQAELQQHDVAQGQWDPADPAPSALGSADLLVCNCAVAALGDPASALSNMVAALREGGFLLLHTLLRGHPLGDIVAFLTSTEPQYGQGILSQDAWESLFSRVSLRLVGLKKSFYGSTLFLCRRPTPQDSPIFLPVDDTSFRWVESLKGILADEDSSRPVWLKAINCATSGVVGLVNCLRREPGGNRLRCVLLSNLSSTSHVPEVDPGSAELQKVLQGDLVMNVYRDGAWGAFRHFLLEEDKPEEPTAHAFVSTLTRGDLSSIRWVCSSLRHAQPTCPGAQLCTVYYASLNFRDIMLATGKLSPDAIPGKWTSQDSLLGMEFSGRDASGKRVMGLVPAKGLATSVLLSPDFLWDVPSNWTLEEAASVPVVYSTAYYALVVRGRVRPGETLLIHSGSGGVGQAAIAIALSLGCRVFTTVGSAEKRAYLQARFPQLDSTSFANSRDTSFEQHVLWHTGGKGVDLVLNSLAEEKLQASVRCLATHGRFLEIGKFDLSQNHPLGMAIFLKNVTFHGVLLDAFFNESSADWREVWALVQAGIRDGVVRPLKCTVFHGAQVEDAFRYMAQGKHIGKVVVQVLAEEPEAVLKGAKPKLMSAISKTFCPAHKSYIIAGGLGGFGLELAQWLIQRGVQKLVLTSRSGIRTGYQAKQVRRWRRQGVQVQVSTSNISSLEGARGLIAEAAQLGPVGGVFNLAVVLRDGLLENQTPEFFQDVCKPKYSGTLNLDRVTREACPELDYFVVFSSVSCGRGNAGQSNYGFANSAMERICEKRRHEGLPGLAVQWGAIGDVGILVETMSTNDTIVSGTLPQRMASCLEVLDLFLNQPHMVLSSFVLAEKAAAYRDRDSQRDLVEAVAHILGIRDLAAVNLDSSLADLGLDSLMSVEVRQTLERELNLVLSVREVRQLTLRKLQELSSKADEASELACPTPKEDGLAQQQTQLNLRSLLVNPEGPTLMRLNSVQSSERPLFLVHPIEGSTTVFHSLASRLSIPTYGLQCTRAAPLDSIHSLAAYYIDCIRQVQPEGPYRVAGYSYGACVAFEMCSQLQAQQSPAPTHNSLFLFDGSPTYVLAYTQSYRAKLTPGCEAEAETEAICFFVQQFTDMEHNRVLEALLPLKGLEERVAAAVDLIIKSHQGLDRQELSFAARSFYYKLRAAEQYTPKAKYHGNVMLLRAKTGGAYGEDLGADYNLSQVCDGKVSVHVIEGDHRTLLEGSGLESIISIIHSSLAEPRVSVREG
Chain of Peroxisome proliferator-activated receptor gamma (Homo sapiens) (P37231 whole entry, looked up, the tested form may be a part): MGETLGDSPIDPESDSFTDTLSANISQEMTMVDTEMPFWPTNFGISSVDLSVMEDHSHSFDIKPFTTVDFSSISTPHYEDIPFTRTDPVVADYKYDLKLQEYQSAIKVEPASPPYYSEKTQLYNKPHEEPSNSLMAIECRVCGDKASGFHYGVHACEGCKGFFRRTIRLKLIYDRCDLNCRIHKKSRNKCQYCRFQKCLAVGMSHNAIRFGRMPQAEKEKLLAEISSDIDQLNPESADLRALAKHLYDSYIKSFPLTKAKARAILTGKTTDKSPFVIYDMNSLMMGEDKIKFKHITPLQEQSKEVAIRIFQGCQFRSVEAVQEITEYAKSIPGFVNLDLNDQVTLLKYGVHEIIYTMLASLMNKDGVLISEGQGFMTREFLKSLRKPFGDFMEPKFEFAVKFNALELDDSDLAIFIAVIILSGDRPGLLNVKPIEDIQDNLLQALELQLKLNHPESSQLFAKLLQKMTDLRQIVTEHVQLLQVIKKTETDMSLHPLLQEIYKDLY

With `CCCCCCCCOc1ccc(C(=O)c2ccccc2)c(O)c1`, the call in [1], in [2], in assay [3], in assay [4], in assay [5] and in assay [6] was inactive. Also, the result in assay [7], in assay [8], in assay [9] and in [11] was inactive. For the same compound, the AC50 (commonly the concentration giving half of the maximal activity seen) in [10] was 50 µM (active).
In the case of `CC(C)(C)c1csc(-c2cc3cc(OCc4ccccc4CC(=O)O)ccc3o2)n1`, the AC50 in assay [1] is 69.8 µM (active); in assay [2], 2.97 µM (active); in assay [12] it was 29.1 µM (active); in assay [6], 84 µM (active); in assay [8], 28.3 µM (active); in [9], 73.5 µM (active). Also, the figures for the AC50 in [10] and in [11] were 12.2 µM (active) and 73.5 µM (active), respectively. The call in [3], in assay [4], in assay [5], in assay [7] and in [13] was inactive.
For `CC1(C)NC(=O)N(c2ccc([N+](=O)[O-])c(C(F)(F)F)c2)C1=O`, the call in assay [1], in assay [2], in [12], in [3], in assay [4] and in assay [5] was inactive. The result in [6], in assay [10] and in [11] was inactive. Also, the results for the AC50 in assay [13] and in [9] were 80.8 µM (active) and 76.6 µM (active), respectively.
With `O=C1CCC(C2CCCCC2)CC1`, the figures for the AC50 in assay [1] and in assay [10] were 38.4 µM (active) and 50 µM (active), respectively. The outcome in assay [1], in assay [2], in assay [12], in assay [3], in assay [4] and in [14] was inactive. Besides, the result in assay [15], in [16], in [17], in [18], in assay [5] and in [6] was inactive. In addition, the compound was called inactive in assay [7], in assay [9] and in [11].
In the case of `c1ccc2ccccc2c1`, the compound was classed as inactive in [1], in [12], in assay [3], in [4], in assay [5] and in assay [6]. In addition, the call in assay [7], in assay [19], in assay [8], in assay [9], in [10] and in assay [11] was inactive.
As for `COc1cccc([C@H](O)C2CCN(CCc3ccc(F)cc3)CC2)c1OC`, the outcome in [1], in assay [2], in [12], in assay [3], in [4] and in assay [16] was inactive. Moreover, the result in assay [5], in assay [6], in assay [7], in [13], in assay [19] and in [8] was inactive. In addition, the outcome in assay [9] and in [11] was inactive. Besides, the AC50 in [14] was 27 µM (active); in assay [15], 1.22 µM (active); in assay [17], 9.1 µM (active); in assay [18], 0.405 µM (active); in [10] it was 54.5 µM (active).
In the case of `CC1=CC(=O)/C(=C(/C)O)C(=O)O1`, the outcome in assay [1], in assay [2], in assay [12], in [3], in [4] and in assay [5] was inactive. Besides, the compound was called inactive in [6], in assay [7], in assay [13], in assay [19], in assay [8] and in assay [9]. Moreover, the call in assay [10] and in assay [11] was inactive.
Regarding `O=C(O)c1ccccc1C(=O)OCc1ccccc1`, the compound was classed as inactive in assay [1], in [2], in [12], in [3], in assay [4] and in [5]. In addition, the compound was classed as inactive in assay [6], in assay [7], in [19], in [8], in assay [9] and in [11]. In addition, the AC50 in assay [10] was 21.4 µM (active).
